# Measurements: PubChem BioAssay (EPA / NIEHS)
# Results filed as inconclusive are left out. Active and inactive are the calls of the source. Rule for the calls: active = hit-call score of the fitted dose curve at least 0.9, where 1 is the maximum; inconclusive = response in the unintended direction; inactive = score below 0.9.
# Legend:
# [1] = biological target: human Aurora Kinase A - serine/threonine-protein Kinase 6 (AurA), AURKA (gene 6790) (UniProt O14965); experiment: NVS_ENZ_hAurA: NovaScreen (NVS) Enzymatic Assay for human Aurora Kinase A - serine/threonine-protein Kinase 6 (AurA) (AID 2283142)
# Sequence of human Aurora Kinase A - serine/threonine-protein Kinase 6 (AurA), AURKA (gene 6790) (O14965 whole entry, looked up): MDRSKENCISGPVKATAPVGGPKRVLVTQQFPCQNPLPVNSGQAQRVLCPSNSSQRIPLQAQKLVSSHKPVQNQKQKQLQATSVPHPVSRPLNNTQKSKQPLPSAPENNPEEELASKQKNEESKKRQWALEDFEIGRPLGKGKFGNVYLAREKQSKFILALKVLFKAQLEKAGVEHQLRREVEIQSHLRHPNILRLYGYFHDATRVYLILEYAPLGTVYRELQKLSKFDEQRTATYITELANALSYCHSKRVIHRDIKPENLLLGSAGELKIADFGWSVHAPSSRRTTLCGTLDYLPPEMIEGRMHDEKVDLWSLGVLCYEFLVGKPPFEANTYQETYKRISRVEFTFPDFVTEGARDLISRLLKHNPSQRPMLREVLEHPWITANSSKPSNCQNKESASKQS
# Method in brief: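 Cell-free enzymatic assay with human Aurora A, 1 hour after dosing. Fluorescent substrate turnover detected after electrophoretic mobility shift separation of substrate and product. Screened at 25 uM, actives retested in concentration-response up to 50 uM.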
# [2] = biological target: human Fibroblast Growth Factor Receptor 1 (FGFR1), FGFR1 (gene 2260) (UniProt P11362); experiment: NVS_ENZ_hFGFR1: NovaScreen (NVS) Enzymatic Assay for human Fibroblast Growth Factor Receptor 1 (FGFR1) (AID 2283159);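 for AC50: hits lower the signal so potencies describe inhibitors of the kinase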
# Sequence of human Fibroblast Growth Factor Receptor 1 (FGFR1), FGFR1 (gene 2260) (P11362 whole entry, looked up): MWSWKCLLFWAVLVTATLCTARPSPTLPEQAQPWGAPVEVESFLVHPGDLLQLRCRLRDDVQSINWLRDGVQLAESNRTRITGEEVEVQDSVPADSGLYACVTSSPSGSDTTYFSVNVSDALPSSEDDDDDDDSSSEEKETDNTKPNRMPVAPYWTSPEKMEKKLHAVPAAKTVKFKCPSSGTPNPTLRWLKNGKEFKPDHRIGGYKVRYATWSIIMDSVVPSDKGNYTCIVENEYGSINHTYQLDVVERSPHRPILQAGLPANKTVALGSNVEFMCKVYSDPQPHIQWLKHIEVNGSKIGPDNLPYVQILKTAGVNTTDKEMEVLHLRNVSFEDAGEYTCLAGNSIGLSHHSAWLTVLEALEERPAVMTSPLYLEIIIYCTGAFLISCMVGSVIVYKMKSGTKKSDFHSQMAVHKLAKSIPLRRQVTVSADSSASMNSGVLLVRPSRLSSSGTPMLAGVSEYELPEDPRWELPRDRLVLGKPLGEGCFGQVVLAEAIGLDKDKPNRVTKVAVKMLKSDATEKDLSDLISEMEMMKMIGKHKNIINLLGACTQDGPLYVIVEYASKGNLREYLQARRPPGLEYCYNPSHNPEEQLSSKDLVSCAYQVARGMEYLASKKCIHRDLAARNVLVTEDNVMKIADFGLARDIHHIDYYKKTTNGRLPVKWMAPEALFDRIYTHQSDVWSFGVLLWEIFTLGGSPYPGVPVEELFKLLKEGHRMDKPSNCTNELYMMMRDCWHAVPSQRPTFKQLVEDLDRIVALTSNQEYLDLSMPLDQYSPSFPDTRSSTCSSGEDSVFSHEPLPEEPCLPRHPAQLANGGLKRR
# Method in brief: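 Cell-free recombinant kinase with fluorescent substrate, product separated by electrophoretic mobility shift; read 1 hour after dosing, loss of signal relative to DMSO. Initial screen in duplicate at 25 uM, actives followed in concentration series.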
# [3] = biological target: human MET Proto-Oncogene, Receptor Tyrosine Kinase (MET), MET (gene 4233) (UniProt P08581); experiment: NVS_ENZ_hMet: NovaScreen (NVS) Enzymatic Assay for human MET Proto-Oncogene, Receptor Tyrosine Kinase (MET) (AID 2283180)
# Sequence of human MET Proto-Oncogene, Receptor Tyrosine Kinase (MET), MET (gene 4233) (P08581 whole entry, looked up): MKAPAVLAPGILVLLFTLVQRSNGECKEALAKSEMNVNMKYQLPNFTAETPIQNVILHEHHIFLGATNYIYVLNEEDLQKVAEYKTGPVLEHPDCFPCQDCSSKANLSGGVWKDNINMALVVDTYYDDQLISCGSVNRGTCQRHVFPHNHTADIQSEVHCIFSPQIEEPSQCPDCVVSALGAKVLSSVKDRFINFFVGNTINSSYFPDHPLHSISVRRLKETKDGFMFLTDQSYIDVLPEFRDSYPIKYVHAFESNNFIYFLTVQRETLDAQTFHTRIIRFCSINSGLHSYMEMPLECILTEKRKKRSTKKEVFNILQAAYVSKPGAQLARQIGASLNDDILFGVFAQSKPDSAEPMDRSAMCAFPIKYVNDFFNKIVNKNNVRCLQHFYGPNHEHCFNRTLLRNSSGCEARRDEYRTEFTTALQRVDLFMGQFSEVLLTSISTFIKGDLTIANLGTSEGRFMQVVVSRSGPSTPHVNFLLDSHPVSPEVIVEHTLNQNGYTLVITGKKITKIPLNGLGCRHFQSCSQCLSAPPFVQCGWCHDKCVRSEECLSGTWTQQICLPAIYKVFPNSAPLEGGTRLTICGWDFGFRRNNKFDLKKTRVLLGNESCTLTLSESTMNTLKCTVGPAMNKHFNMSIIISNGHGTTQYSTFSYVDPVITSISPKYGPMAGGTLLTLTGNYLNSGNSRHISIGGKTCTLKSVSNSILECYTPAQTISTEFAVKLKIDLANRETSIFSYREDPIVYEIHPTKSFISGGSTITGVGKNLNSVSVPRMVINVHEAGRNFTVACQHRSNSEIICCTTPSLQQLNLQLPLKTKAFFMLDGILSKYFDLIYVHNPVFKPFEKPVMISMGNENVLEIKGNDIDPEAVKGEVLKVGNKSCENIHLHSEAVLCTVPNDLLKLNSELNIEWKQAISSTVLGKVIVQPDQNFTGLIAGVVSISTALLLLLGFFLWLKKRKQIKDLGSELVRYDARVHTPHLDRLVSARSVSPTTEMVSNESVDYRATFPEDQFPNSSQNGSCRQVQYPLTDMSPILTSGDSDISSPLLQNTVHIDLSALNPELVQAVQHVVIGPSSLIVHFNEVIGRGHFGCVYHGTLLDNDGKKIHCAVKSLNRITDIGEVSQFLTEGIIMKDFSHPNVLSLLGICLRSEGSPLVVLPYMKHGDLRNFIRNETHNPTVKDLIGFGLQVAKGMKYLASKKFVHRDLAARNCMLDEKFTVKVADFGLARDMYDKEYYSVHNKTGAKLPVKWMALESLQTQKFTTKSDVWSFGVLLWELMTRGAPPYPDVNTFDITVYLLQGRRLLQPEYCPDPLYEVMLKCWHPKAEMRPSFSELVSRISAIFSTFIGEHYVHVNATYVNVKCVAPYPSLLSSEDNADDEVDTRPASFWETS
# Method in brief: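 Cell-free MET kinase assay using recombinant protein and fluorescent substrate, with mobility-shift separation; read 1 h after dosing. Primary duplicate at 25 uM; actives in singleton concentration-response to 50 uM maximum. Signal loss versus DMSO.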
# [4] = biological target: human Protein Tyrosine Phosphatase Non-receptor Type 2 (PTPN2), PTPN2 (gene 5771) (UniProt P17706); experiment: NVS_ENZ_hPTPN2: NovaScreen (NVS) Enzymatic Assay for human Protein Tyrosine Phosphatase Non-receptor Type 2 (PTPN2) (AID 2283207)
# Sequence of human Protein Tyrosine Phosphatase Non-receptor Type 2 (PTPN2), PTPN2 (gene 5771) (P17706 whole entry, looked up): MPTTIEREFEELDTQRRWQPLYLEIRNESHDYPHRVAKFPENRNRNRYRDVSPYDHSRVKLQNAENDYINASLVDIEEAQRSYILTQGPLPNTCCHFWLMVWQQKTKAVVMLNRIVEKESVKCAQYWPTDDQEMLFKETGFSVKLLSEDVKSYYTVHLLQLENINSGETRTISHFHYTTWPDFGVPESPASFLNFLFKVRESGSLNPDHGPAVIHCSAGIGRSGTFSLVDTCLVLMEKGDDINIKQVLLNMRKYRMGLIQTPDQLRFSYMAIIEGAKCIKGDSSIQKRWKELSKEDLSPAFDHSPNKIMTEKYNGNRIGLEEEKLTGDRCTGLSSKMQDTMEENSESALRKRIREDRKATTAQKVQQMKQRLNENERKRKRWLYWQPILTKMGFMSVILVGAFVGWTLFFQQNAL
# Method in brief: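 Cell-free recombinant enzyme with fluorescent substrate, product separated by electrophoretic mobility shift; read 1 h after dosing. Primary screen single concentration (25 uM) in duplicate; actives followed in concentration series; loss of signal versus DMSO.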
# [5] = system: rat Monoamine Oxidase, MAO-A, Central (MAOAC), gene 29253; experiment: NVS_ENZ_rMAOAC: NovaScreen (NVS) Enzymatic Assay for rat Monoamine Oxidase, MAO-A, Central (MAOAC) (AID 2283243);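 note: potency refers to inhibition seen as signal drop below DMSO baseline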
# Method in brief: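 Rat brain tissue extract served as the cell-free enzyme source; activity was measured by radiometric scintillation counting 1.5 hours after compound addition. Loss of signal relative to DMSO baseline indicated inhibition; primary screen at 25 uM in duplicate.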
# [6] = biological target: human Ephrin type-A Receptor 2 (EphA2), EPHA2 (gene 1969) (UniProt P29317); experiment: NVS_ENZ_hEphA2: NovaScreen (NVS) Enzymatic Assay for human Ephrin type-A Receptor 2 (EphA2) (AID 2283155)
# Method in brief: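 Cell-free recombinant EphA2 kinase with specific substrate, 1 h, fluorescence with electrophoretic mobility-shift separation of substrate and product. Primary screen at 25 uM in duplicate; hits retested in singleton concentration-response up to 50 uM, referenced to DMSO.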
# [7] = biological target: rat Acetylcholinesterase (AChE), Ache (gene 83817) (UniProt P37136); experiment: NVS_ENZ_rAChE: NovaScreen (NVS) Enzymatic Assay for rat Acetylcholinesterase (AChE) (AID 2283233)
# Sequence of rat Acetylcholinesterase (AChE), Ache (gene 83817) (P37136 whole entry, looked up): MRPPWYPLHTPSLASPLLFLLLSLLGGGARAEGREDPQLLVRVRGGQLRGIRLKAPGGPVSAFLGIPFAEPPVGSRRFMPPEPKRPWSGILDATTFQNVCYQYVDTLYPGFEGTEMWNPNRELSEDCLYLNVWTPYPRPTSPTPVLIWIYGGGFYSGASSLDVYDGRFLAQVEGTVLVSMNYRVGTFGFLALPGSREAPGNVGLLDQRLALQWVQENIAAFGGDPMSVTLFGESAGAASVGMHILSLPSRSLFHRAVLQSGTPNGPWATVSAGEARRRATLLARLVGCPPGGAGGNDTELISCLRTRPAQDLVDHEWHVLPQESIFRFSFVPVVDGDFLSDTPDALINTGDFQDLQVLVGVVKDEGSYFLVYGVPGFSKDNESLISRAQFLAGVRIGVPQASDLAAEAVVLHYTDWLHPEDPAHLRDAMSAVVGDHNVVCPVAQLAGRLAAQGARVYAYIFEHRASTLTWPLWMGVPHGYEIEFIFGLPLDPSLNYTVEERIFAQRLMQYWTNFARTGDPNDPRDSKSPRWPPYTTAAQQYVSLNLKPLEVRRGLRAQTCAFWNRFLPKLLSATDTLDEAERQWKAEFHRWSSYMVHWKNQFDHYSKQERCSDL
# Method in brief: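 Rat brain membrane acetylcholinesterase activity measured colorimetrically 0.33 h after compound addition, loss of signal relative to DMSO. Primary screen in duplicate at 25 uM; actives re-run as concentration-response with 50 uM top concentration.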
# [8] = system: rat Monoamine Oxidase, MAO-A, Peripheral (MAOAP), gene 29253; experiment: NVS_ENZ_rMAOAP: NovaScreen (NVS) Enzymatic Assay for rat Monoamine Oxidase, MAO-A, Peripheral (MAOAP) (AID 2283237)
# Method in brief: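 Rat liver mitochondrial membranes served as the MAO-A source, with enzyme activity measured by radiometric scintillation counting 1.17 hours after dosing. Loss of signal was fitted against DMSO; primary screen used 25 uM in duplicate, follow-up used concentration series.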
# [9] = biological target: rat Monoamine Oxidase, MAO-B, Peripheral (MAOBP), Maob (gene 25750) (UniProt P19643); experiment: NVS_ENZ_rMAOBP: NovaScreen (NVS) Enzymatic Assay for rat Monoamine Oxidase, MAO-B, Peripheral (MAOBP) (AID 2283242)
# Sequence of rat Monoamine Oxidase, MAO-B, Peripheral (MAOBP), Maob (gene 25750) (P19643 whole entry, looked up): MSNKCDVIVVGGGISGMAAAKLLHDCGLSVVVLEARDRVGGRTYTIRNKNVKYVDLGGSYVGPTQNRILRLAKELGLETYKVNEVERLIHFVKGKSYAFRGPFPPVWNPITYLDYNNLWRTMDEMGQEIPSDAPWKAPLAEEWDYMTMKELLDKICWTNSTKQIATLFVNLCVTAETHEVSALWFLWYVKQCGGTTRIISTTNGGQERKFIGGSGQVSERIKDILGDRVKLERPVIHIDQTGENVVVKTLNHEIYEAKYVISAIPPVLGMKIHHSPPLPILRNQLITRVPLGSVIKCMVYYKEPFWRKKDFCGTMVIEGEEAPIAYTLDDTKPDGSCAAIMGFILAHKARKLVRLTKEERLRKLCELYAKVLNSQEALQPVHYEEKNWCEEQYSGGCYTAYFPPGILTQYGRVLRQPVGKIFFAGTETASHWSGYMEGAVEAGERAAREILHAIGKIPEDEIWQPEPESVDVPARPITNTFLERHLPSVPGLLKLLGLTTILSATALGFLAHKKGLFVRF
# [10] = biological target: human Neonicotinoid receptor (NNR), CHRNA2 (gene 1135) (UniProt Q15822); experiment: NVS_LGIC_hNNR_NBungSens: NovaScreen (NVS) Ligand-Gated Ion Channel Assay for human Neonicotinoid receptor (NNR) (AID 2283313)
# Sequence of human Neonicotinoid receptor (NNR), CHRNA2 (gene 1135) (Q15822 whole entry, looked up): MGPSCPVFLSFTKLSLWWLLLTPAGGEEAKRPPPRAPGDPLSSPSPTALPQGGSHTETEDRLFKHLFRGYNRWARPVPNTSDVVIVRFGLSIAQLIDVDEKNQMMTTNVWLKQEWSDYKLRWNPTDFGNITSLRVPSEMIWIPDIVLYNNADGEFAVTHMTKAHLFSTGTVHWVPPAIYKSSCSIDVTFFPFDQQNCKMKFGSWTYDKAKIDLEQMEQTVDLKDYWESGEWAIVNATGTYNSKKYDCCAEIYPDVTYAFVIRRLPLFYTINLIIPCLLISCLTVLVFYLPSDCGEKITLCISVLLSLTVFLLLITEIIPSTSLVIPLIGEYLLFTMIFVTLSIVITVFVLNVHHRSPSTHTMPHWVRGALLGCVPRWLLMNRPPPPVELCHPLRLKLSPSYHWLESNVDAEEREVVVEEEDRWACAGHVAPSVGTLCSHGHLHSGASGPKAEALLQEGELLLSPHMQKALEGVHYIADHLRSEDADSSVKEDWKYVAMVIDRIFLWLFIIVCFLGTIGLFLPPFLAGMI
# Method in brief: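 Radioligand displacement on human neuroblastoma membranes, 2 h, filter-based scintillation counting. Primary screen in duplicate at 25 uM; chemicals passing threshold (e.g. 30% inhibition) run singleton concentration-response to 50 uM; loss of binding fitted versus DMSO.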
# [11] = biological target: human Matrix Metalloproteinase-1 (MMP1), MMP1 (gene 4312) (UniProt P03956); experiment: NVS_ENZ_hMMP1: NovaScreen (NVS) Enzymatic Assay for human Matrix Metalloproteinase-1 (MMP1) (AID 2283181)
# Method in brief: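 Human MMP1 enzyme activity measured by fluorescence 1 h after dosing, cell-free, with a specific substrate. Screened in duplicate at 25 uM; hits (e.g. 30% inhibition) run in concentration-response up to 50 uM; loss of signal versus DMSO.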
# [12] = biological target: rat Monoamine Oxidase, MAO-B, Central (MAOBC), Maob (gene 25750) (UniProt P19643); experiment: NVS_ENZ_rMAOBC: NovaScreen (NVS) Enzymatic Assay for rat Monoamine Oxidase, MAO-B, Central (MAOBC) (AID 2283238)
# Sequence of rat Monoamine Oxidase, MAO-B, Central (MAOBC), Maob (gene 25750) (P19643 whole entry, looked up): as the sequence (P19643 whole entry, looked up) above
# Method in brief: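 MAO-B activity in rat brain tissue preparation, cell-free, measured radiometrically by scintillation counting 1.17 h after dosing. Screened in duplicate at 25 uM; actives then in concentration-response up to 50 uM. Loss of signal versus DMSO scored.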
# [13] = biological target: Norway rat Vesicular Monoamine Transporter (VMAT2), neurotransmitter transporter, Slc18a2 (gene 25549) (UniProt Q01827); experiment: NVS_TR_rVMAT2: NovaScreen (NVS) Transporter Assay for Norway rat Vesicular Monoamine Transporter (VMAT2), neurotransmitter transporter (AID 2283376);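 note: actives lower the bound radioligand signal below the DMSO level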
# Method in brief: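 Radioligand displacement binding on rat forebrain tissue preparation, filter-based scintillation read-out 1 hour after dosing. Primary screen in duplicate at 25 uM, then concentration series for actives; loss of signal versus DMSO.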
# [14] = biological target: human Mitogen-Activated Protein Kinase 1 (MAPK 1), MAPK1 (gene 5594) (UniProt P28482); experiment: NVS_ENZ_hMAPK1: NovaScreen (NVS) Enzymatic Assay for human Mitogen-Activated Protein Kinase 1 (MAPK 1) (AID 2283175)
# Method in brief: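 Cell-free recombinant human MAPK1 enzymatic assay, fluorescence/electrophoretic mobility shift read at 1 h; loss of signal vs DMSO. Primary screen in duplicate at 25 uM; actives (e.g. ≥30% inhibition) run as concentration-response up to 50 uM.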
# [15] = system: guinea pig Atrionatriuretic Peptide Receptor A (ANPA), gene 100135578; experiment: NVS_GPCR_gANPA: NovaScreen (NVS) G Protein-Coupled Receptor Assay for guinea pig Atrionatriuretic Peptide Receptor A (ANPA) (AID 2283291)
# Method in brief: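 Radioligand binding to guinea pig cerebellar membranes was measured after 1 h by filter-based scintillation counting. Chemicals were tested in duplicate at 25 uM, with hits run in concentration-response to a maximum of 50 uM. Binding loss was fitted against DMSO.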
smiles,measurement,setting,value
O=C(O)c1cc(N=Nc2ccc(S(=O)(=O)Nc3ccccn3)cc2)ccc1O,outcome,[1],inactive
same,outcome,[2],inactive
same,outcome,[3],inactive
same,outcome,[4],inactive
same,outcome,[5],inactive
CNS(=O)(=O)c1cc(C(=O)N2CCC(CCN3C4CCC3CC(n3c(C)nc5ccccc53)C4)(c3cccc(F)c3)CC2)c(Cl)cc1F (stereo not drawn),outcome,[6],inactive
same,outcome,[3],inactive
same,outcome,[7],inactive
same,outcome,[8],inactive
same,outcome,[9],inactive
same,outcome,[10],inactive
O=C(O)C1(C(=O)Nc2ccc(Cl)cc2Cl)CC1,AC50,[1],16.3 µM (active)
same,AC50,[2],18.3 µM (active)
same,AC50,[4],10.1 µM (active)
CC(=O)Oc1ccccc1C(=O)O,outcome,[3],inactive
CC(C)=CCC/C(C)=C/CO,outcome,[3],inactive
Nc1ccc(C(=O)O)cc1,outcome,[11],inactive
N=C(N)c1ccc(OCCCCCOc2ccc(C(=N)N)cc2)cc1,outcome,[2],inactive
same,AC50,[7],21.9 µM (active)
same,AC50,[8],0.504 µM (active)
same,AC50,[12],0.0798 µM (active)
same,AC50,[9],0.905 µM (active)
same,AC50,[5],0.203 µM (active)
same,AC50,[13],5.98 µM (active)
CCCCC(CC)COC(=O)CCCCC(=O)OCc1ccccc1 (stereo not drawn),outcome,[2],inactive
CC(O)CO (stereo not drawn),outcome,[3],inactive
CCCCCCCC=O,outcome,[2],inactive
same,outcome,[14],inactive
same,outcome,[7],inactive
same,outcome,[8],inactive
Clc1cc(Cl)c2c(c1)N=C1CCCCCN1C2,outcome,[2],inactive
same,AC50,[7],0.463 µM (active)
same,AC50,[8],4.96 µM (active)
same,AC50,[5],8.08 µM (active)
same,AC50,[10],1.98 µM (active)
Cc1cc(C)c(O)c(C)c1,outcome,[2],inactive
same,outcome,[5],inactive
same,outcome,[15],inactive
